In PubChem BioAssay (NCATS):
Results filed as inconclusive are left out. Where a call stands in place of a potency, no number is given. Activity calls are given as the source filed them. Unless noted, the call rests on the fitted dose curve.

What was measured:
[1] = qHTS for Inhibitors of the Functional Ribonucleoprotein Complex (vRNP) of Lassa (LASV) Arenavirus: LASV Primary Screen - GLuc reporter signal (AID 1347082; calls by dose curve; tested in HEK293 reporter line; further: nearly all actives have a fitted effect of over 60% in size); conditions: LASV minigenome vRNP, Gaussia luciferase reporter; series mostly up to 57.5 µM
[2] = qHTS for Inhibitors of the Functional Ribonucleoprotein Complex (vRNP) of Lassa (LASV) Arenavirus: Viability assay - alamar blue signal for LASV Primary Screen (AID 1347083; calls by dose curve; tested in HEK293 reporter line; further: nearly all actives have a fitted effect of over 80% in size); conditions: cell viability, alamar blue fluorescence (LASV minigenome counter-screen); series mostly up to 57.5 µM
[3] = qHTS for Inhibitors of the Functional Ribonucleoprotein Complex (vRNP) of Lymphocytic Choriomeningitis Arenaviruses (LCMV): Viability assay - alamar blue signal for LCMV Primary Screen (AID 1347085; calls by dose curve; tested in HEK293 reporter line; further: nearly all actives have a fitted effect of over 80% in size); conditions: alamar blue viability counter-screen, LCMV vRNP screen cells; series mostly up to 57.5 µM
[4] = biological target: Nucleoprotein (Lymphocytic choriomeningitis virus (strain Armstrong)) (UniProt P09992); test: qHTS for Inhibitors of the Functional Ribonucleoprotein Complex (vRNP) of Lymphocytic Choriomeningitis Arenaviruses (LCMV): LCMV Primary Screen - GLuc reporter signal (AID 1347086); conditions: LCMV minigenome vRNP cell assay, Gaussia luciferase reporter; series mostly up to 57.5 µM; further: nearly all actives have a fitted effect of over 70% in size
Sequence of Nucleoprotein (Lymphocytic choriomeningitis virus (strain Armstrong)) (P09992 whole entry, looked up): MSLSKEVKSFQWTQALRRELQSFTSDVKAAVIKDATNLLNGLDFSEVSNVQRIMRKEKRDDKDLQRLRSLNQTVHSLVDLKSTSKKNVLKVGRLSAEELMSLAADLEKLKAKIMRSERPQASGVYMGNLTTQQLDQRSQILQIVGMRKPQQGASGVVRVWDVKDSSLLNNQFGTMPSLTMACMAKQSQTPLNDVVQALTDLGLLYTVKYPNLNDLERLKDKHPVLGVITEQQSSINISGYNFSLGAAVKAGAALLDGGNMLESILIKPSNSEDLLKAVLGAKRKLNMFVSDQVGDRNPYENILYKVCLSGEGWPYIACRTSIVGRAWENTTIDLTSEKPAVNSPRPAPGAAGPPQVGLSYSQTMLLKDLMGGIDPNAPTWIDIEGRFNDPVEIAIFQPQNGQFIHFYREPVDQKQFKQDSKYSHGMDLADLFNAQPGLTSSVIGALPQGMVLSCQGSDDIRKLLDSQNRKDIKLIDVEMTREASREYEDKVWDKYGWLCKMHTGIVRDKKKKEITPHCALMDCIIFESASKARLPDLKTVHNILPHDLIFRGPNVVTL
Potency means the concentration at half of the fitted maximal effect.

SMILES	Potency [1]	Potency [2]	Potency [3]	Potency [4]
COc1ccc(Nc2cc(-c3cnc(N)nc3)nc(N3CCOCC3)n2)cn1	12.2 µM (active)	3.85 µM (active)		
CC(=O)O[C@@H]1CC[C@@]2(C)[C@H](C1)[C@H](OC(C)=O)C[C@@H]1[C@@H]2C[C@H]2[C@@H]3CN4C[C@H](C)CC[C@H]4[C@H](C)[C@H]3CC[C@@]12O	inactive	inactive		
CC(C)(O)CC(=O)NCCn1ccc2ncnc(Nc3ccc(Oc4cccc(C(F)(F)F)c4)c(Cl)c3)c21	inactive	inactive	0.769 µM (active)	
Nc1ccn([C@@H]2O[C@H](CO)[C@H](O)C2(F)F)c(=O)n1	inactive	0.968 µM (active)	0.968 µM (active)	
CC[C@H]1OC(=O)[C@H](C)C(=O)[C@H](C)[C@@H](O[C@H]2O[C@H](C)C[C@H](N(C)C)[C@@H]2O)[C@](C)(OC)C[C@@H](C)C(=O)[C@H](C)[C@H]2N(CCCCn3cnc(-c4cccnc4)c3)C(=O)O[C@]12C	inactive	inactive	inactive	
COc1cccc2c1C(=O)c1c(O)c3c(c(O)c1C2=O)C[C@@](O)(C(=O)CO)C[C@H]3O[C@H]1C[C@H](N)[C@H](O)[C@H](C)O1	13.7 µM (active)	1.09 µM (active)	0.863 µM (active)	
COc1ccnc2[nH]cc(C(=O)C(=O)N3CCN(C(=O)c4ccccc4)C[C@@H]3C)c12	inactive	inactive		
O=c1ccn([C@@H]2O[C@H](COP(=O)(O)O)[C@@H](O)[C@H]2O)c(=O)[nH]1	inactive	inactive		
CC1(C)C2=CCCC(C)(C)[C@]23CC[C@H]1C3	inactive	inactive	inactive	inactive
O=C(O)C[C@H](O)C[C@H](O)C=Cc1c(C2CC2)nc2ccccc2c1-c1ccc(F)cc1	inactive	24.3 µM (active)		
O=C(/C=C/c1ccc(O)c(O)c1)c1ccc(O[C@@H]2O[C@H](CO)[C@@H](O)[C@H](O)[C@H]2O)c(O)c1O	inactive	inactive		
COc1ccc(-c2cc(=O)c3c(O)cc(O)c(-c4cc(-c5cc(=O)c6c(O)cc(OC)cc6o5)ccc4OC)c3o2)cc1	inactive	inactive		
COc1cc(/C=C/C(=O)c2ccc(O)cc2O)ccc1O	inactive	inactive		
COc1ccc(C2CC(=O)c3c(O)cc(O)cc3O2)cc1O (stereo not given)	inactive	inactive		
Cc1cc(Nc2nc(N[C@@H](C)c3ccc(F)cc3)c(C#N)cc2F)n[nH]1	inactive	4.85 µM (active)	10.9 µM (active)	inactive
Cc1cc(=O)oc2cc3c(cc12)OCO3	inactive	inactive	inactive	inactive
NC1(Cc2ccc(Cl)cc2)CCN(c2ncnc3[nH]ccc23)CC1	9.68 µM (active)	2.73 µM (active)	7.69 µM (active)	9.68 µM (active)
CCS(=O)(=O)c1cccc(-c2cc(C(=O)NC3CCN(C)CC3)c(C)c3[nH]c4ncc(C)cc4c23)c1	12.2 µM (active)	6.85 µM (active)	6.11 µM (active)	
Cc1cnn(C)c1C(=O)Nc1cc(Nc2ccc3c(C=Cc4ccccn4)n[nH]c3c2)ccc1F	21.7 µM (active)	19.3 µM (active)		

SMILES	Potency [1]	Potency [2]	Potency [3]	Potency [4]
COc1cccc(-c2ccc(NC(=O)C3=C(C(=O)O)CCC3)c(F)c2)c1	inactive	inactive	inactive	
Cc1cc(Nc2ncc3c(n2)N(C)C(=O)N(c2cc(NC(=O)c4cccc(C(F)(F)F)c4)ccc2C)C3)n(C)n1	3.85 µM (active)	0.611 µM (active)	1.53 µM (active)	
CN[C@@H]1CN(c2ccc3c(=O)c(C(=O)O)cn(-c4nccs4)c3n2)C[C@@H]1OC	inactive	10.6 µM (active)	15 µM (active)	
CC(=O)OC1CCC2(C)C(COc3ccc4ccc(=O)oc4c3)C(C)(O)CCC2C1(C)C (stereo not given)	inactive	inactive	inactive	
CCC12CCCN3CCC4(C(=C(C(=O)OC)C1)Nc1ccccc14)C32 (stereo not given)	inactive	inactive	inactive	
COC(=O)c1ccc2c(c1)C(NC(C)=O)CCc1cc(OC)c(OC)c(OC)c1-2 (stereo not given)	inactive	inactive		
COc1cc(OC)c2c(=O)cc(-c3ccccc3)oc2c1	inactive	inactive	inactive	
CC(C)CNC(=O)/C=C/C=C/CCCC/C=C/c1ccc2c(c1)OCO2	inactive	inactive	inactive	inactive
CCC(=C(c1ccc(O)cc1)c1ccc(OCCNC)cc1)c1ccccc1	3.43 µM (active)	3.43 µM (active)	13.7 µM (active)	
CCCCCCC[C@@H](C/C=C/CCC(=O)N(C)C/C(=C/Cl)C/C(=C\C(=O)N1C[C@H](O)CC1=O)OC)OC	inactive	inactive	inactive	
O=C1NC(=O)C(=Cc2ccc3nccc(-c4ccncc4)c3c2)S1	0.432 µM (active)	0.109 µM (active)	0.273 µM (active)	
CC1=C(C(=O)Nc2cc3cn[nH]c3cc2F)C(c2ccc(Cl)cc2F)N=C(c2ccnc(Cl)c2)N1 (stereo not given)	inactive	inactive	inactive	
C[C@@H]1[C@H](C)CC[C@]2(C(=O)O)CC[C@]3(C)C(=CC[C@@H]4[C@@]5(C)C[C@@H](O)[C@H](O)[C@@](C)(CO)[C@H]5CC[C@]43C)[C@@H]12	inactive	inactive	inactive	inactive
C=C(C)C(Cc1c(OC)ccc(C(=O)/C=C/c2ccc(O)cc2)c1O)OO (stereo not given)	inactive	inactive	inactive	
CCCCCCC1CCC(=O)O1 (stereo not given)	inactive	inactive	inactive	
CCC(=C(CC)c1ccc(O)cc1)c1ccc(O)cc1	inactive	0.0153 µM (active)	0.0137 µM (active)	
CC(=O)[C@]1(O)Cc2c(O)c3c(c(O)c2[C@@H](O[C@H]2C[C@H](N)[C@@H](O)[C@H](C)O2)C1)C(=O)c1ccccc1C3=O	10.9 µM (active)	0.769 µM (active)	0.611 µM (active)	
CC(C)c1c(C(=O)Nc2ccccc2)c(-c2ccccc2)c(-c2ccc(F)cc2)n1CC[C@H](O)C[C@@H](O)CC(=O)O	inactive	inactive		
